Source: PubChem BioAssay (National Center for Advancing Translational Sciences (NCATS))
Hits are enriched below; roughly 4.8% of the tested compounds scored in any of these assays.
DRD3 antagonist = D3 dopamine receptor (human) antagonism; D3R cells, DiscoveRx beta-arrestin luminescence, antagonist mode; hits give low values; P35462; max response, negative = inhibition, %; 360,000 compounds, 2.5% hits; in the data active means max response below about -50%; inconclusive means no clear call, values can overlap the other calls; further: on the % scale 0 is the no-effect control and ±100 the full control effect
Target sequence (P35462 whole entry, looked up): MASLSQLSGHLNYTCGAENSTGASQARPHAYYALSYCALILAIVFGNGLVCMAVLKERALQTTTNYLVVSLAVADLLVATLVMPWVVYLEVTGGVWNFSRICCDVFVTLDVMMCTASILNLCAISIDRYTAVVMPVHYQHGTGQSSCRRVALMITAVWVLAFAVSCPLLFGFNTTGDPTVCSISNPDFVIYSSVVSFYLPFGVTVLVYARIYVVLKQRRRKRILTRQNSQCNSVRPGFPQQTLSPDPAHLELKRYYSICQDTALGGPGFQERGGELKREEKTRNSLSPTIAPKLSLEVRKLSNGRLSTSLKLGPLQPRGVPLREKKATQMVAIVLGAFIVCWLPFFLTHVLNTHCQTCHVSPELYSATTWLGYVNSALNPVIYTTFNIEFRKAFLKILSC
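Cells plated overnight at 1500 cells/well, then exposed to library compounds with dopamine controls for 90 minutes at 37 degrees C. DiscoveRx reagent added for 30–60 minutes at room temperature; luminescence read, quantitative HTS format.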
HepG2 tox = kills HepG2 cells in TGF-b inhibitor counter-screen. Potency, µM (top dose mostly 46.1 µM), for inactives: at the highest dose activity change, negative = cytotoxicity, actives largely listed as cytotoxic. HepG2 CAGA-GFP viability, ATP luminescence, 18 h. AID 588856. 410,000 compounds, 0.76% hits; further: potency means the concentration at half of the fitted maximal effect
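CellTiter-Glo luminescence gave cytotoxicity after 18 hours at 37 degrees C. The cells were HepG2 CAGA-GFP in 1% FBS DMEM, stimulated with 500 pg/mL TGF-beta after compound addition. %Activity was normalised to no-cell wells (complete cell-killing) and DMSO (no toxicity), and curves were fitted and classified.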
ATXN2 expr inh = reduces ATXN2 reporter expression in HEK-293 cells. HEK-293 ATXN2-luciferase reporter, luminescence, 24 h. 360,000 compounds, 0.72% hits. Potency, µM (top dose mostly 57 µM), without a hit: at the top dose activity change, negative = inhibition, usual class: inhibitors; further: potency means the concentration at half of the fitted maximal effect; on the % scale 0 is the no-effect control and ±100 the full control effect; nearly all actives have a fitted effect of over 55% in size
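ATXN2-luciferase reporter cells (luciferase flanked by upstream and downstream ATXN2 gene portions) were treated 24 h at 37 °C with compounds at up to 57 uM. SteadyGlo luminescence gave expression; GF-AFC fluorescence gave viability.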
DRD3 agonist = agonists of human D3 dopamine receptor; P35462; D3R DiscoveRx beta-arrestin cells, luminescence, 90 min; max activation, %; 410,000 compounds, 0.58% hits; in the data active means max activation above about 30%; further: 0% is about no effect
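Agonist-mode cell screen: cells plated at 1500/well and incubated overnight at 37 °C, then exposed to library compounds for 90 min at 37 °C. Detection reagent was added for 30–60 min at room temperature, and luminescence was read.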
S2 tox = reduces viability in counter-screen for ATXN expression inhibitors; S2 cells (HEK-293 line with an ATXN2-luciferase reporter) viability, CellTiter-Fluor protease fluorescence, 24 h; Potency, µM (series often up to 56.7 µM), hits mostly cytotoxic; 400,000 compounds, 0.49% hits; AID 651635; further: potency means the concentration at half of the fitted maximal effect; nearly all actives have a fitted effect of over 40% in size
TGFb SMAD3 inh = TGF-b pathway inhibition | Potency, µM (doses to about 46.1 µM), for inactives: at the highest dose activity, negative = inhibition, usual class: inhibitors | HepG2 CAGA-GFP TGF-b/SMAD3 reporter, GFP fluorescence, 18 h; TGF-beta stimulated, 500 pg/mL final | 410,000 compounds, 1.2% hits; further: potency means the concentration at half of the fitted maximal effect; on the % scale 0 is the no-effect control and ±100 the full control effect; nearly all actives have a fitted effect of over 65% in size
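HEPG2 CAGA-GFP reporter cells (1000/well, DMEM with 1% FBS) received compounds, then recombinant TGF-beta at 500 pg/mL final for 18 hours at 37 degrees C. Per-cell GFP summed per well was normalised to unstimulated and stimulated DMSO controls before curve fitting.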
An asterisk follows results filed as active; i = inactive; ? = inconclusive; . = no result given; [ ] = dose if it differs, or a comment. Unless noted, the call rests on the fitted dose curve; in most records, active means well fitted curve in the direction sought with a large enough effect; inconclusive means small, poorly fitted or top-dose-only effect, or another doubt; inactive means no such curve, though single readings can be large; an effect the other way counts as inactive or inconclusive.

SMILES	DRD3 antagonist	HepG2 tox	ATXN2 expr inh	DRD3 agonist	S2 tox	TGFb SMAD3 inh
CC(C)C[C@H]1CN([C@@H](Cc2ccccc2)CN2CCC[C@@H]2CN2C(=O)C(=O)NC[C@@H]2Cc2ccccc2)C(=O)C(=O)N1CC1CCCCC1	-5	20µM*	?	-5	20µM*	8.9µM*
Oc1cc2cc(-c3csc(-c4ccc(F)cc4)n3)cc3c2n1CCC3	.	-41%	.	.	.	4%
CCc1ccccc1NC(=O)c1ccc([N+](=O)[O-])s1	-16	11µM*	?	-7	i	11µM*
CCC(Cc1ccccc1)NC(=O)c1csc2c1CCCCC2 (configuration not stated)	.	-14%	30%	-13	i	-25%
COc1ccc(/C=N/n2c(N)nc3ccccc32)cc1OC	-1	-4%	16%	5	i	-3%
Cc1ccc(S(=O)(=O)n2cccc2/C=C/[N+](=O)[O-])cc1	-22	13µM*	.	0	?	14µM*
Cc1ccsc1C(=O)Nc1nnc(-c2ccco2)o1	-65*	-17%	.	-4	.	?
CCCN1CCN(C(=O)Cn2nc(C)n3c(cc4c(OC)cccc43)c2=O)CC1	-1	-2%	41%	45*	i	4%
COc1cc(Cl)c(C)cc1NC(=O)CCCN1C(=O)C(c2ccccc2)Oc2cccnc21 (configuration not stated)	.	-22%	-25%	-4	?	-13%
COc1cc(OC)c(/C=C/c2ccc3ccccc3[n+]2[O-])c(OC)c1	.	1%	.	.	.	7%
Cc1sccc1Br	.	.	5%	.	i	.
CN=c1scc(-c2cccs2)n1/N=C/c1ccc(O)c(O)c1O	3	-23%	-11%	170*	?	-25%
O=C(/C=C/c1c(F)cccc1Cl)c1ccc(F)cc1	11	16µM*	-13%	-13	i	?
CCN(CC)c1ccc(CN(C(=O)Cc2coc3ccc(C)cc23)C2CCS(=O)(=O)C2)cc1 (configuration not stated)	.	-27%	-14%	4	?	?
CCC1CCCCN1S(=O)(=O)c1ccc(C(=O)Nc2nnc(-c3cccs3)o2)cc1 (configuration not stated)	-75*	-32%	?	-1	i	?
O=C(NC1CCN(Cc2ccccc2)CC1)c1ccc(CS(=O)c2ccc(F)cc2)o1 (configuration not stated)	?	2%	-8%	-12	i	8%
Oc1c(C(Nc2ccccn2)c2ccccc2F)ccc2cccnc12 (configuration not stated)	.	-1%	.	19	.	1.4µM*
CCOc1ccc(C(=O)Cc2ccc3oc(C(=O)O)cc3c2)c(O)c1	-62*	-3%	-10%	-19	i	-6%
CN1CCc2c(sc3c2C(=O)NC(c2ccc(C(C)(C)C)cc2)N3)C1 (configuration not stated)	.	1%	9%	-7	i	52%
O=C(Nc1ccc2oc(-c3cccnc3)nc2c1)c1ccc(-c2cccc(OC(F)(F)F)c2)o1	.	-2%	.	10	.	-14%
COc1ccccc1CN1CCN(Cc2ccc3ccccc3c2)CC1	-90*	-34%	.	-2	?	-14%
CCOc1ccccc1CNCc1cccn1-c1nnc(N2CCN(c3ccccc3)CC2)s1	.	-83%	18µM*	-12	?	?
COc1ccc(CN(CCCN2CCOCC2)S(=O)(=O)N(C)C)cc1OC	-23	-13%	0%	1	i	20%
COc1ccccc1-c1nnc(SC2CCc3ccccc3NC2=O)s1 (configuration not stated)	41	1%	11%	11	i	13µM*
